We go through 36 molecules from PubChem BioAssay AID2205 (University of Pittsburgh Molecular Library Screening Center, 2009).

Molecules are shown by their SMILES. Out of some 200,000 compounds screened, about 1,600 (0.8%) were called active.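 The calls were made as follows: active = plate Z-score above 3 for both tubulin-high and condensed-nucleus cell shares, with cell loss under 80%, at 10 µM; inactive = the rest, inconclusive results apart.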 Many of the other results were omitted from the sample, so actives are more common in it than they were.

A short description of the test: microtubule stabilizers in HeLa cells, primary screen, imaging, high-content imaging (AID 2205).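 As to % tubulin-high responders: anti alpha tubulin signal scored within the nucleus-defined area of each cell.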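 As to toxicity: 0% = mean cell density of plate MIN control wells and 100% = no cells.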 Conditions: HeLa tubulin immunostaining HCS, 24 h, at 10 µM; % Hoechst-high responders: measured here: nuclear condensation Hoechst responders, stronger effect = higher value, share of cells brighter than vehicle mean+2SD; % tubulin-high responders: stronger effect = higher value, share of cells brighter than vehicle mean+2SD; toxicity: measured here: cytotoxicity by cell density.
For the molecule `COC(=O)C1C(=O)NCC1c1ccc(C)cc1` (stereo not drawn), the % Hoechst-high responders was found to be 1.21%, the % tubulin-high responders was 1.21% (inactive) and the toxicity came out at 6.65%.
`CCc1ccc(-n2c(=S)sc3c(=O)n(-c4ccccc4OC)c(=S)[nH]c32)cc1`: the % Hoechst-high responders stood at 2.26%, the % tubulin-high responders was 4.15% (inactive) and the toxicity stood at 6.79%.
The corresponding values for `c1ccc(CN=C2Nc3ccccc3CS2)nc1` are 1.84%, 4.7% (inactive) and 4.5%.
Consider `CCOC(=O)CCCN1CC(O)=C(c2nc3ccccc3s2)C1=N`, for which the % Hoechst-high responders was determined as 2.61%, the % tubulin-high responders was 4.95% (inactive) and the toxicity is 2.95%.
In the case of `Cc1cc(C)c(C#N)c(SCC(=O)Nc2ccccc2)n1`, the % Hoechst-high responders came out at 2.87%, the % tubulin-high responders is 3.04% (inactive) and the toxicity stood at 8.63%.
Take `COc1ccc(/C=C/C(=O)OCC(=O)Nc2cccc(Oc3ccccc3)c2)c(OC)c1`: the % Hoechst-high responders came to 4.35%, the % tubulin-high responders is 1.52% (inactive) and the toxicity was determined as 2.38%.
The corresponding values for `Cc1ccc(-c2cc(=O)c3ccc(Cl)cc3[nH]2)cc1` are 1.34%, 2.15% (inactive) and 1.49%.
Taken in the same sequence, the figures for `O=c1oc2ccccc2cc1-c1cn(-c2ccccc2)c(=S)[nH]1` were 36.5%, 12.5% (active) and 39.3%.
Turning to `Cc1[nH]n(-c2ccc(Cl)cc2)c(=O)c1/C=N/n1c(C)nc2ccccc2c1=O`, the % Hoechst-high responders worked out at 2.61%, the % tubulin-high responders is 5.31% (inactive) and the toxicity was found to be 6.25%.
Take `O=C(c1cn(-c2ccccc2)nc1-c1cc2ccccc2oc1=O)N1CCOCC1`: the % Hoechst-high responders was 1.17%, the % tubulin-high responders was 1.1% (inactive) and the toxicity is 0.611%.
For `NC(=O)c1ccccc1N(Cc1ccccc1)S(=O)(=O)c1ccccc1`, the % Hoechst-high responders came to 0.852%, the % tubulin-high responders is 1.16% (inactive) and the toxicity came to 4.6%.
On to `Cc1ccc(CNC(=O)C2CC(c3ccccc3[N+](=O)[O-])=NO2)o1` (stereo not drawn), for which the % Hoechst-high responders worked out at 2.18%, the % tubulin-high responders is 1.45% (inactive) and the toxicity is 2.23%.
Consider `Cc1cc(NC(=O)CSc2nc(C(C)C)nc3sc4c(c23)CCC(C)C4)no1` (stereo not drawn), for which the % Hoechst-high responders stood at 2.02%, the % tubulin-high responders was 5.74% (inactive) and the toxicity was determined as 9.29%.
In the case of `CCOC(=O)CC(NC(=O)C1c2ccccc2Oc2ccccc21)c1ccc(C)cc1` (stereo not drawn), the % Hoechst-high responders amounted to 1.91%, the % tubulin-high responders was 1.78% (inactive) and the toxicity was 3.3%.
As for `Cc1cc(CNC(=O)c2cccc([N+](=O)[O-])c2)c2ccccc2n1`, the % Hoechst-high responders amounted to 2.57%, the % tubulin-high responders is 3.83% (inactive) and the toxicity worked out at 1.18%.
Regarding `c1ccc(C2CNCc3c2ccc2ccccc32)cc1` (stereo not drawn), the % Hoechst-high responders came to 32.1%, the % tubulin-high responders was 14% (active) and the toxicity turned out to be 25.9%.
The corresponding values for `CCCOC(=O)c1[nH]c2c(c1C)C(=O)CC(c1cc(OC)c(OC)c(OC)c1)C2` (stereo not drawn) are 1.51%, 5.08% (inactive) and 9.25%.
For the molecule `O=C(N/N=C/c1coc2ccccc2c1=O)c1cc2ccccc2o1`, the % Hoechst-high responders was 2.07%, the % tubulin-high responders was 3.76% (inactive) and the toxicity amounted to 5.72%.
With `O=C(NC(=S)Nc1ccc(S(=O)(=O)N2CCOCC2)cc1)c1ccccc1[N+](=O)[O-]`, the % Hoechst-high responders is 1.54%, the % tubulin-high responders is 3.32% (inactive) and the toxicity turned out to be 3.74%.
Regarding `CCOC(=O)c1[nH]c2c(c1C)C(=O)CC(c1ccc(N(C)C)cc1)C2` (stereo not drawn), the % Hoechst-high responders was determined as 1.67%, the % tubulin-high responders was 6.74% (inactive) and the toxicity amounted to 9.96%.
For `CCOc1cccc(C(=O)Nc2nnc(-c3cccs3)s2)c1`, the % Hoechst-high responders stood at 2.31%, the % tubulin-high responders was 1.76% (inactive) and the toxicity is 5.03%.
The corresponding values for `O=C(Nc1ccccc1)/C(=C/c1ccc([N+](=O)[O-])cc1)NC(=O)c1ccccc1` are 4.34%, 2.81% (inactive) and 7.05%.
Taken in the same sequence, the figures for `COc1cc2c(cc1O)[C@H](Cc1ccc(Oc3cc(C[C@@H]4NCCc5cc(OC)c(O)cc54)ccc3O)cc1)NCC2` were 2.73%, 2.04% (inactive) and 13.6%.
As for `CCOC(=O)c1sc2nc(CSCC(=O)OCc3ccc(C(=O)OC)o3)[nH]c(=O)c2c1C`, the % Hoechst-high responders is 1.26%, the % tubulin-high responders is 1.86% (inactive) and the toxicity came to 6.86%.
Turning to `COC(=O)c1ccc(NCC(=O)N2CCCCCC2)cc1`, the % Hoechst-high responders worked out at 2.09%, the % tubulin-high responders is 3.14% (inactive) and the toxicity worked out at 2.78%.
For `COc1ccccc1C(=O)n1nc(-c2ccccc2)nc1N`, the % Hoechst-high responders came to 2.45%, the % tubulin-high responders is 1.99% (inactive) and the toxicity turned out to be 31.9%.
The corresponding values for `Cc1ccc(Nc2nnc(SCc3ccccc3)s2)cc1` are 1.53%, 1.84% (inactive) and 10%.
Taken in the same sequence, the figures for `COc1ccc(-c2n[nH]c(C)c2-c2ccc(OC)c(OC)c2)c(O)c1` were 19%, 42.8% (active) and 76%.
For `COc1ccc(C(=O)N2CCc3cc(OC)c(OC)cc3C2c2cccc([N+](=O)[O-])c2)cc1` (stereo not drawn), the % Hoechst-high responders was determined as 33.6%, the % tubulin-high responders is 45.1% (active) and the toxicity was 30.8%.
Regarding `Cn1cnnc1SCC(=O)Nc1ccc(N2CCOCC2)cc1`, the % Hoechst-high responders was determined as 3.45%, the % tubulin-high responders was 1.73% (inactive) and the toxicity was determined as 7.15%.
With `COc1ccc(C(=O)NC(=S)Nc2ccc(N3CCCC3)cc2)cc1OC`, the % Hoechst-high responders came out at 1.47%, the % tubulin-high responders is 1.79% (inactive) and the toxicity worked out at 9.06%.
On to `CC(=O)c1ccc(Oc2cc(C)nc(-n3nc(C)cc3C)n2)cc1`, for which the % Hoechst-high responders is 57.9%, the % tubulin-high responders is 17.9% (active) and the toxicity was determined as 18.9%.
In the case of `CCOc1cccc(-n2nnnc2-c2ccc(OC)cc2)c1`, the % Hoechst-high responders came out at 43.4%, the % tubulin-high responders is 37.6% (active) and the toxicity amounted to 41.8%.
Turning to `COc1ccc(C(=O)n2nc(-c3ccc(Cl)cc3)nc2N)cc1OC`, the % Hoechst-high responders was 2.89%, the % tubulin-high responders was 4.28% (inactive) and the toxicity was found to be 4.28%.
Take `COc1ccccc1NC1=NC(c2ccc(Cl)cc2)N=C(N)N1` (stereo not drawn): the % Hoechst-high responders stood at 46.7%, the % tubulin-high responders is 18% (active) and the toxicity came out at 42.6%.
Regarding `Cc1cccc(C)c1NC(=O)CSc1ccc([N+](=O)[O-])cn1`, the % Hoechst-high responders was 2.4%, the % tubulin-high responders was 2.2% (inactive) and the toxicity amounted to 2.93%.
